Compound activity: PubChem, National Center for Advancing Translational Sciences (NCATS)
Nrf2 block – Nrf2 pathway inhibition; A549 ARE-Fluc reporter, luciferase luminescence, 18-24 h; Potency, µM (top dose mostly 46 µM), usual class: inhibitors; actives 2.1% (n = 360,000); note: nearly all actives have a fitted effect of over 60% in size
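Reporter: ARE-Fluc in A549. Exposure: 18-24 h, 37 °C, 5% CO2, 5% FBS OPTI-MEM. Readouts: fluorescent cytotoxicity (CellTiter-Fluor), then luminescent Nrf2 signal after BugLite.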
TCR act – T cell receptor activation; primary human leukocytes, anti-CD3, IL-2 HTRF, 48 h; Potency, µM (series often up to 9.22 µM), hits mostly activators; 330,000 tested, under 10 active
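Human primary leukocytes + a-CD3 beads + cpd, 48 hr; IL-2 in supernatant by HTRF (ex 320nm / em 665nm). No co-stimulatory signal supplied.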
Nrf2 activator – activates Nrf2 signaling; AREc32 ARE-luciferase reporter (MCF7-derived line), luminescence, 24 h; Potency, µM (top dose mostly 46.1 µM), hits mostly activators; actives 0.31% (n = 410,000); AID 624171; note: nearly all actives have a fitted effect of over 65% in size
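Steps: seed AREc32_Fluc cells (1000/well, 5% FBS OPTI-MEM); incubate overnight at 37 deg C; add 23 nL compound; incubate 24 hr; add Steady-Glo; hold 30 min RT; read luminescence.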
CCT chaperon mod – modulators of cytosolic chaperonin (CCT/TRiC) activity; activity change, % (test concentration not listed), hits read low; purified chaperonin ATPase assay, HTRF ADP detection, 30 min; AID 651819; actives 0.3% (n = 360,000); in the data active = activity change below about -30%
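We incubate TRiC, 40 or 20 nM final, with library compounds at 76 uM and 10 uM ATP for 30 min at 37 °C. ADP formed is detected with Transcreener HTRF reagents after 30 min at room temperature.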
AT treatment – candidate therapy for ataxia-telangiectasia. actives 0.19% (n = 320,000). F2112 A-T fibroblasts, KAP-1 phosphorylation AlphaLISA; neocarzinostatin DNA damage 30 min before lysis. Potency, µM (top dose mostly 57.5 µM), actives largely listed as activators. AID 485349; note: nearly all actives have a fitted effect of over 45% in size
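hTERT-immortalized A-T patient fibroblasts (F2112), 500 cells/well in OPTI-MEM, 1% FBS, got compounds for 60 min, then NCS for 30 min at 37C. Lysates were then assayed for phospho-KAP-1 by AlphaLISA (anti-pKAP1 donor, anti-KAP1 acceptor beads), 6 hr at 25C.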
A549 viability – kills or reduces viability of A549 cells in Nrf2 counter-screen; A549 ARE-Fluc cells, CellTiter-Fluor viability, 18-24 h; Potency, µM (top dose mostly 46 µM), usual class: inhibitors; actives 0.16% (n = 390,000); AID 504648
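Cytotoxicity counterscreen: CellTiter-Fluor fluorescence was measured in A549 ARE_Fluc cells after 18-24 h of compound exposure in a concentration series. The subsequent BugLite luminescent read reports ARE-luciferase activity.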
Each line names hits and unclear results; the compound was inactive in the other large screens; ! = not active in a repeat. Compounds with a hit are over-represented: about 2.6% of the library has one in this group of screens. Unless noted, calls come from the whole dose curve; as a rule, active = well fitted curve in the direction sought with a large enough effect; inconclusive = small, poorly fitted or top-dose-only effect, or another doubt; inactive = no such curve, though single readings can be large; an effect the other way counts as inactive or inconclusive.

Clc1ccccc1CN(Cc1ccco1)Cc1nnnn1C1CCCC1	Nrf2 block inconclusive, CCT chaperon mod -70 (no result: AT treatment)
O=C(/C=C/c1cccc([N+](=O)[O-])c1)c1cccs1	Nrf2 block inconclusive, Nrf2 activator 16µM, AT treatment inconclusive
Cc1cc[n+](CC[n+]2ccc(C)cc2)cc1	none
Cc1ccc(C)c(S(=O)(=O)C(C#N)c2nc3ccccc3nc2N2CC(C)OC(C)C2)c1 (stereo not given)	Nrf2 block 13µM (no result: A549 viability)
Cc1ccc(S(=O)(=O)n2cc(-c3ccccc3)c3ccccc32)cc1	CCT chaperon mod -30.9
CC(=O)C1=C(C)OC(N)=C(C#N)C1c1cc([N+](=O)[O-])ccc1Cl (stereo not given)	Nrf2 activator 13µM
CCN1C(=O)/C(=C\C=C\c2ccccc2[N+](=O)[O-])SC1=S	Nrf2 activator 5µM, A549 viability inconclusive (no result: TCR act)
Cc1ccc2nc(NC(=O)CSCC(=O)OCC(=O)c3ccc(Br)cc3)sc2c1	Nrf2 block 18.4µM
COc1cc(F)c(S(=O)(=O)N2CCN(S(=O)(=O)c3ccc(NC(C)=O)cc3)CC2)c(F)c1	none (no result: TCR act, Nrf2 activator, CCT chaperon mod, AT treatment)
COc1cc([N+](=O)[O-])cc(/C=C2/SC(=S)N(Cc3ccccc3)C2=O)c1O	Nrf2 block 21µM
O=C(Cc1ccc(Cl)cc1)Nc1nnc2n1CCS2	none (no result: Nrf2 block, TCR act, CCT chaperon mod, AT treatment)
CCCN1CNc2c(c(=O)[nH]c(=S)n2CCc2cc(C)cc(C)c2)C1	none (no result: TCR act, Nrf2 activator, CCT chaperon mod, AT treatment)
CCn1c(NCc2ccco2)nc2c1c(=O)n(C)c(=O)n2C	none
O=C(c1ccc2c(c1)N(Cc1ccc(Cl)cc1)C(=O)c1ccccc1S2=O)N1CCN(c2ccccc2F)CC1 (stereo not given)	none (no result: TCR act, CCT chaperon mod, AT treatment)
CCOC(=O)c1ccccc1N/C=C/C(=O)c1cccs1	Nrf2 block inconclusive, Nrf2 activator 6.3µM
CCN(CC(=O)NCc1ccc(Cl)cc1)C(=O)CCc1ccccc1O	Nrf2 block inconclusive
CCCNC(=O)c1ccc(CN2CCc3ccccc3C2)cc1	none (no result: Nrf2 block)
Cc1cc2c(s1)c1cnn(Cc3ccc(Cl)c(F)c3)c(=O)c1n2C	none (no result: TCR act, Nrf2 activator, CCT chaperon mod, AT treatment)
CCNC(=S)Nc1ccc(Cl)c([N+](=O)[O-])c1	Nrf2 block 18.4µM, A549 viability inconclusive
COc1ccc2[nH]c(=O)c(CNc3ccc(C)cc3C)cc2c1	none
Cc1cc(C)c(SSc2nnnn2-c2ccccc2)c(C)c1	CCT chaperon mod -38 (no result: Nrf2 block, TCR act, AT treatment, A549 viability)
Cc1ccc(NS(=O)(=O)c2cc3c(cc2N2CCCCC2)NC(=O)CC3)cc1C	Nrf2 block inconclusive (no result: TCR act, Nrf2 activator, CCT chaperon mod, AT treatment)
COc1cc(OC)c(C=Cc2ccncn2)c(OC)c1	none (no result: Nrf2 block, TCR act, AT treatment, A549 viability)
Cc1nn(-c2ccccc2)c2c1N(CC(=O)N1CCN(c3ccccc3F)CC1)C(=O)CS2	Nrf2 block inconclusive (no result: TCR act, CCT chaperon mod, AT treatment)
Cc1ncc(C[n+]2csc(CCO)c2C)c(N)n1	Nrf2 block 15µM!, A549 viability inconclusive
CCc1ccccc1NC(=O)c1ccc(CN2C(=O)CCn3nc(C)cc32)cc1	none (no result: TCR act, CCT chaperon mod, AT treatment)
O=C(/C=C/c1cccs1)c1ccc(Br)cc1	Nrf2 activator inconclusive
COc1ccc(NC(=O)CCN2C(=O)c3ccccc3C2=O)c(OC)c1	none
CCn1nc(-c2ccccc2C)nc2c(=O)n(C)c(=O)nc1-2	A549 viability 23µM (no result: TCR act, Nrf2 activator, CCT chaperon mod, AT treatment)
Cc1cc(C)n(CC(=O)Nc2cccc(C(F)(F)F)c2)n1	none
Clc1ccc(CN(CCCNc2ncnc(NCCCc3cnc[nH]3)n2)c2ccc(Br)cn2)cc1Cl	Nrf2 block inconclusive (no result: TCR act, Nrf2 activator, CCT chaperon mod, AT treatment)
CCCc1cc(=O)n2c([nH]c3ccccc32)c1C#N	Nrf2 block 15µM
N#Cc1c(-c2cccs2)cc(-c2ccccn2)nc1N	Nrf2 activator 7.9µM (no result: Nrf2 block)
COCCNC(=O)c1ccccc1NC(=O)c1nsc2ccccc12	none (no result: Nrf2 block, TCR act, CCT chaperon mod, AT treatment)
C=CCN(C(=O)CSc1nc2ccsc2c(=O)n1Cc1ccc(C(=O)O)cc1)c1ccccc1	none (no result: Nrf2 block, TCR act, AT treatment, A549 viability)
Cn1nc(-c2cccnc2)nc2c(=O)n(C)c(=O)nc1-2	Nrf2 block 7.3µM, A549 viability 6.5µM (no result: TCR act, Nrf2 activator, CCT chaperon mod, AT treatment)
CCc1ccc(NC(=O)Cn2cnc3sc(C)c(S(=O)(=O)N4CCOCC4)c3c2=O)cc1	none
